# Laboratory results published in PubChem BioAssay (EPA / NIEHS).
# Calls of active or inactive are those of the source. The calls were made as follows: active = hit-call score of the fitted dose curve at least 0.9, where 1 is the maximum; inactive = score below 0.9.
# Assay: ATG_GRE_CIS: Attagene CIS-FACTORIAL HepG2 Assay for human Glucocorticoid Response Elements (GRE) (AID 2282947)
# Conditions: HepG2 GRE cis-reporter, Attagene multiplex mRNA; actives raise or lower the signal
# Protocol: ATG_CIS is a cell-based, multiplexed-readout assay that uses HepG2, a human liver cell line, with measurements taken at 24 hours after chemical dosing in a 24-well plate.ATG_GRE_CIS is one of 52 assay component(s) measured or calculated from the ATG_CIS assay. It is designed to make measurements of mRNA induction, a form of inducible reporter, as detected with fluorescence intensity signals by Reverse transcription polymerase chain reaction (RT-PCR) and Capillary electrophoresis technology.Data from the assay component ATG_GRE_CIS was analyzed into 1 assay endpoint. This assay endpoint, ATG_GRE_CIS, was analyzed with bidirectional fitting relative to DMSO as the negative control and baseline of activity. Using a type of inducible reporter, measures of mRNA for gain or loss-of-signal activity can be used to understand the reporter gene at the transcription factor-level as they relate to the gene NR3C1. Furthermore, this assay endpoint can be referred to as a primary readout, because this assay has produced multiple assay endpoints where this one serves a reporter gene function. To generalize the intended target to other relatable targets, this assay endpoint is annotated to the nuclear receptor intended target family, where the subfamily is steroidal.
# Human liver HepG2 cells are transiently transfected with multiple reporter transcription units (MRTUs) in 6-well plates using FuGene 6 reagent (Roche; 3 ml FuGene/1 mg DNA). The MRTU constructs are regulated by a cis-regulating element (promoter). […] A major difference between the CIS and TRANS system is that in CIS activities of endogenous TFs are measured, whereas the TRANS assay evaluates changes in activities of exogenous, chimeric NR-Gal4 proteins. […] At the end of 24 hour incubation, total RNA was isolated using TriZol reagent (Invitrogen). The isolated RNA is then reverse-transcribed using oligo(dT) primer and Mo-MLV reverse transcriptase (Invitrogen) with DNAse I (Ambion) treatment for 30 min. The one-tenth of the produced cDNA was amplified by PCR using Taq DNA polymerase (Invitrogen) and two reporter sequence-specific primers. The PCR products were fluorescently labeled by primer extension with 6-arboxyfluorescein (6-FAM) 5'-labeled reporter sequence-specific primer (2 min at 95 C, 20 s at 68 C and 10 min at 72 C) and these products were digested with 5U of HpaI (New England Biolabs) for 2h at 37 C. The fragments were purified using Qiaquick PCR columns (Qiagen), analyzed on an ABI 3130xL genetic analyzer (Applied Biosystems) with peak positions identified by using a set of X-rhodamine (ROX)-labeled MapMarker1000 molecular weight standards (BioVentures). The raw capillary electrophoresis data was processed using Attagraph software (Attagene).
row,SMILES,outcome
1,C=CN1CCCCCC1=O,inactive
2,c1ccc(CNc2ncnc3nc[nH]c23)cc1,inactive
3,Oc1cccc2ccccc12,inactive
4,O=C1NC(=O)[C@@H]2CC=CC[C@H]12,inactive
5,CC(C)=CCOC(=O)c1ccccc1,inactive
6,CC(C)CC(=O)O,inactive
7,CCO[Si](CCCN)(OCC)OCC,inactive
8,CCC(=O)OCc1ccc(OC)cc1,inactive
9,Cc1cc2nc3c(=O)[nH]c(=O)nc-3n(C[C@H](O)[C@H](O)[C@H](O)CO)c2cc1C,inactive
10,O=C(O)/C=C\C(=O)O,inactive
11,COCCCN,inactive
12,CC(=O)Nc1c(I)c(NC(C)=O)c(I)c(C(=O)O)c1I,inactive
13,Sc1nc2ccccc2s1,inactive
14,O=C(OCc1ccccc1)c1ccccc1,inactive
15,CCCCNC(N)=O,inactive
16,O=C(O)c1nc(Cl)c(Cl)c(Cl)c1Cl,inactive
17,CC/C=C\CCCCCO,inactive
18,CCCCCCCCCC/C=C/C1CC(=O)OC1=O (stereo not given),inactive
19,[O-][n+]1ccc(Cl)cc1,inactive
20,c1cc[c]([Bi]([c]2ccccc2)[c]2ccccc2)cc1,inactive

row,SMILES,outcome
1,CC/C=C\CCO,inactive
2,N#CCN(CC#N)CCN(CC#N)CC#N,inactive
3,O=C(O)/C=C/C(=O)O,inactive
4,CCCC(=O)OC,inactive
5,CC(C)n1c(/C=C/[C@@H](O)C[C@@H](O)CC(=O)O)c(-c2ccc(F)cc2)c2ccccc21,inactive
6,OCCc1ccccn1,inactive
7,COc1c2occc2cc2ccc(=O)oc12,inactive
8,Cc1ccnc(N)c1,inactive
9,O=C(c1ccccc1)c1ccccc1O,inactive
10,CNC(=C[N+](=O)[O-])NCCSCc1csc(CN(C)C)n1,inactive
11,O=C1NC(=O)C2CC=CCC12 (stereo not given),inactive
12,NCc1ccccc1,inactive
13,c1ccc2c(c1)Oc1ccccc1S2,inactive
14,C/C=C(\C)C(=O)OCC/C=C\CC,inactive
15,COC(OC)C(C)c1ccccc1 (stereo not given),inactive
16,CC1(C)S[C@@H]2[C@H](NC(=O)[C@H](N)c3ccccc3)C(=O)N2[C@H]1C(=O)O,inactive
17,CCCCCCCCCCCCCCCCCC[N+](C)(C)C,inactive
18,CCC(C)C1N=C(C)C(C)S1 (stereo not given),inactive
19,CCCC(=O)OC/C=C(\C)CCC=C(C)C,inactive
20,CC(C)CC(=O)CC(C)CC(C)C (stereo not given),inactive
